Consider 13 compounds from PubChem BioAssay.

Unmarked numbers belong to inactive results. Active and inactive are the calls of the source.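 The calls were made as follows: active = thallium flux through the channel raised or lowered by more than 3 SD from vehicle-only wells, actives on both sides; inactive = the rest.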

Holding throughout (assay): BK channel mutant inhibitors and activators – cell-based, U2OS BacMam, thallium flux, beta subunits, selectivity assay, profiling panel (AID 1259406);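 also: initial slope of Thallos dye fluorescence rise after thallium is added; log ratio against the mean of 0.3% DMSO vehicle wells on the same plate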
One experiment relates to F380Y. As to conditions: U2OS BacMam BK variants, at 30 µM.
A further experiment has as its system F380Y/beta1. The note with it: U2OS BacMam BK variants, at 30 µM.
For a further experiment, the system named is F380Y/beta2Delta. As to conditions: U2OS BacMam BK variants, at 30 µM.
The subject of the next experiment is F380Y/beta4. As to conditions: U2OS BacMam BK variants, at 30 µM.
Experiment [1] has as its target Calcium-activated potassium channel subunit alpha-1 (Homo sapiens) + Leucine-rich repeat-containing protein 26 (Homo sapiens) (UniProt Q12791+Q2I0M4). As to conditions: U2OS BacMam BK variants, F380Y/Slo1WT/gamma1, at 30 µM.
The next experiment relates to R275C. The note with it: U2OS BacMam BK variants, at 30 µM.
Another experiment has as its system R275C/beta1. As to conditions: U2OS BacMam BK variants, at 30 µM.
The subject of a further experiment is R275C/beta2Delta. As to conditions: U2OS BacMam BK variants, at 30 µM.
The next experiment relates to R275C/beta4. The note with it: U2OS BacMam BK variants, at 30 µM.
Another experiment deals with R275C/Slo1WT/beta2. The note with it: U2OS BacMam BK variants, at 30 µM.

Calcium-activated potassium channel subunit alpha-1 (Homo sapiens) + Leucine-rich repeat-containing protein 26 (Homo sapiens), sequence (Q2I0M4 whole entry, looked up, one chain of several): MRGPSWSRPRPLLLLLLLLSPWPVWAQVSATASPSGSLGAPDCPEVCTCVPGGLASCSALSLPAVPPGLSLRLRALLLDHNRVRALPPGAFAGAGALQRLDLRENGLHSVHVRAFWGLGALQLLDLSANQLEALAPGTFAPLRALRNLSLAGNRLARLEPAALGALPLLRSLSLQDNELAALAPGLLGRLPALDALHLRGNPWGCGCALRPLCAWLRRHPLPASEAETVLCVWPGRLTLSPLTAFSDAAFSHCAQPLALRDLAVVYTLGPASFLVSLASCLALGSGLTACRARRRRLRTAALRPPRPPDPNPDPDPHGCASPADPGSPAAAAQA

As for `CS(=O)(=O)C(C#N)=NNc1ccc(OC(F)(F)F)cc1`, the log fold change Tl+ flux in the experiment with F380Y was 0.0798; in the experiment with F380Y/beta1, 0.148 (active); in the experiment with F380Y/beta2Delta, 0.0975; in the experiment with F380Y/beta4, 0.0278; in experiment [1] it was 0.0802; in the experiment with R275C, 0.0522. Besides, the log fold change Tl+ flux in the experiment with R275C/beta1 is 0.0751; in the experiment on R275C/beta2Delta, 0.119 (active); with R275C/beta4, 0.0407; with R275C/Slo1WT/beta2, -0.0347.

For `O=C(Nc1ccc(-n2ccc(C(F)(F)F)n2)cc1)C1=Cc2cc(Cl)ccc2OC1`, the log fold change Tl+ flux is 0.0274 in the experiment with F380Y; -0.019 in the experiment with F380Y/beta1; 0.0253 with F380Y/beta2Delta; -0.0159 with F380Y/beta4; -0.106 in experiment [1]; -0.0271 with R275C. Besides, the log fold change Tl+ flux in the experiment on R275C/beta1 was -0.0315; in the experiment with R275C/beta2Delta it was 0.035; in the experiment with R275C/beta4 it was -0.0139; with R275C/Slo1WT/beta2, -0.0341.

Consider `Cc1c(C(=O)CSc2n[nH]c(=O)n2C(C)c2ccccc2)sc2ccc(Cl)cc12` (stereo not given), for which the log fold change Tl+ flux in the experiment on F380Y was 0.0243; in the experiment on F380Y/beta1 it was 0.0267; with F380Y/beta2Delta, 0.0136; with F380Y/beta4, -0.00607; in experiment [1] it was 0.0185; with R275C, 0.0226. For the same compound, the log fold change Tl+ flux was 0.0417 with R275C/beta1, 0.0219 in the experiment on R275C/beta2Delta, 0.0303 with R275C/beta4 and -0.0119 in the experiment with R275C/Slo1WT/beta2.

As to `CC12CC=C(C#N)C1(C)CC=C2C#N` (stereo not given), the log fold change Tl+ flux was 0.0296 with F380Y; 0.00573 in the experiment with F380Y/beta1; 0.0262 in the experiment with F380Y/beta2Delta; 0.00555 with F380Y/beta4; 0.0366 in [1]; -0.017 with R275C. For the same compound, the log fold change Tl+ flux was 0.0163 in the experiment on R275C/beta1, -0.011 in the experiment with R275C/beta2Delta, 0.0134 in the experiment on R275C/beta4 and -0.00417 in the experiment with R275C/Slo1WT/beta2.

On to `O=C1c2cccc3c(Sc4ccccc4)ccc(c23)C(=O)N1CCc1ccccn1`, for which the log fold change Tl+ flux in the experiment on F380Y was 0.00854; in the experiment on F380Y/beta1 it was -0.00319; in the experiment with F380Y/beta2Delta, -0.0137; in the experiment on F380Y/beta4, 0.0446; in experiment [1] it was 0.0111; with R275C, -0.0274. The log fold change Tl+ flux with R275C/beta1 is -0.0207; in the experiment with R275C/beta2Delta, 0.02; in the experiment with R275C/beta4, -0.00592; in the experiment with R275C/Slo1WT/beta2, 0.0318.

Regarding `O=S(=O)(Cc1nc(C=Cc2cc(C(F)(F)F)cc(C(F)(F)F)c2)no1)c1ccc(Cl)cc1`, the log fold change Tl+ flux in the experiment with F380Y was -0.0307; with F380Y/beta1, 0.0685; in the experiment with F380Y/beta2Delta, 0.000486; in the experiment on F380Y/beta4 it was -0.0134; in [1], 0.00425; with R275C, 0.0144. Also, the log fold change Tl+ flux with R275C/beta1 is 0.0543; in the experiment with R275C/beta2Delta it was 0.0281; with R275C/beta4 it was -0.0177; with R275C/Slo1WT/beta2, 0.00318.

For `N#CC1=C(Nc2ccccc2Cl)SC(c2ccncc2)NC1=O` (stereo not given), the log fold change Tl+ flux was -0.0226 in the experiment on F380Y; 0.0482 in the experiment on F380Y/beta1; 0.0198 with F380Y/beta2Delta; -0.00461 in the experiment with F380Y/beta4; 0.0291 in experiment [1]; 0.0616 in the experiment on R275C. Also, the log fold change Tl+ flux in the experiment with R275C/beta1 is 0.0544; in the experiment on R275C/beta2Delta, 0.0222; in the experiment on R275C/beta4, 0.0286; in the experiment on R275C/Slo1WT/beta2 it was 0.0417.

On to `CC(C)n1c(SCC(=O)c2ccccc2)nc2cc(Cl)ccc21`, for which the log fold change Tl+ flux with F380Y is -0.0377; with F380Y/beta1 it was -0.0145; in the experiment with F380Y/beta2Delta, -0.0247; with F380Y/beta4 it was -0.709 (active); in experiment [1], -1.05 (active); with R275C, -0.667 (active). For the same compound, the log fold change Tl+ flux in the experiment with R275C/beta1 is -0.35 (active); in the experiment with R275C/beta2Delta, -0.0838 (active); in the experiment on R275C/beta4, -0.0424; in the experiment with R275C/Slo1WT/beta2 it was -0.173 (active).

Take `O=C(Cn1ccc(C(F)(F)F)n1)c1ccc(Cl)cc1`: the log fold change Tl+ flux is 0.0102 in the experiment on F380Y; 0.0189 in the experiment on F380Y/beta1; -0.0159 in the experiment with F380Y/beta2Delta; 0.0229 in the experiment on F380Y/beta4; -0.00441 in experiment [1]; 0.00925 in the experiment on R275C. Besides, the log fold change Tl+ flux is 0.0122 with R275C/beta1, -0.0132 in the experiment on R275C/beta2Delta, 0.0276 in the experiment with R275C/beta4 and 0.0269 in the experiment with R275C/Slo1WT/beta2.

In the case of `O=S(=O)(NCc1ccc2c(c1)CCO2)c1cccs1`, the log fold change Tl+ flux with F380Y was -0.0321; in the experiment with F380Y/beta1, -0.0222; in the experiment with F380Y/beta2Delta it was -0.0113; in the experiment with F380Y/beta4 it was -0.00792; in [1], -0.0976; with R275C it was -0.0104. Also, the log fold change Tl+ flux with R275C/beta1 is -0.072; in the experiment with R275C/beta2Delta, -0.0692; in the experiment on R275C/beta4 it was -0.0665; with R275C/Slo1WT/beta2, -0.0508.

`CCOC(=O)Cn1c(-c2c(Cl)cccc2Cl)noc1=O`: the log fold change Tl+ flux in the experiment on F380Y was 0.00248; in the experiment on F380Y/beta1 it was -0.00728; in the experiment on F380Y/beta2Delta, -0.0091; in the experiment with F380Y/beta4 it was -0.00368; in experiment [1] it was -0.0669; in the experiment on R275C it was 0.0179. Further, the log fold change Tl+ flux with R275C/beta1 was -0.00444; in the experiment on R275C/beta2Delta, 0.0184; in the experiment with R275C/beta4, -0.018; in the experiment with R275C/Slo1WT/beta2, 0.00072.

Turning to `COC(=O)CC1(C(=O)OC)Oc2ccc(Br)cc2C(=O)N1c1cccc(Cl)c1Cl` (stereo not given), the log fold change Tl+ flux is -0.195 (active) with F380Y; 0.188 (active) in the experiment on F380Y/beta1; -0.0998 in the experiment with F380Y/beta2Delta; -0.677 (active) in the experiment with F380Y/beta4; -0.246 (active) in experiment [1]; -0.108 (active) in the experiment with R275C. For the same compound, the log fold change Tl+ flux is 0.102 in the experiment with R275C/beta1, 0.0176 with R275C/beta2Delta, -0.204 (active) in the experiment on R275C/beta4 and -0.0135 with R275C/Slo1WT/beta2.

For `O=S1(=O)CC(N2CCOCC2)c2ccccc21` (stereo not given), the log fold change Tl+ flux with F380Y was -0.0264; with F380Y/beta1 it was -0.00462; in the experiment on F380Y/beta2Delta it was 0.0333; in the experiment on F380Y/beta4 it was 0.00745; in experiment [1], 0.00701; with R275C, -0.00299. Moreover, the log fold change Tl+ flux was 0.0226 in the experiment with R275C/beta1, 0.00722 in the experiment on R275C/beta2Delta, 0.00198 in the experiment with R275C/beta4 and -0.0351 in the experiment on R275C/Slo1WT/beta2.
